Measurements as given in PubChem BioAssay AID2401 (Southern Research Specialized Biocontainment Screening …, 2010).
The whole screen tested about 2,200 compounds, of which about 530 (24%) were called active. The list is a sample of the results. Potency and affinity values are given separately. Values without a mark were called inactive.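 How the source made its calls: active means inhibition above a set limit at one or more concentrations of the dose series; inactive means inhibition under that limit at every dose.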

Test: nmpC-GFP reporter counter-screen in S. Typhimurium, dose response, counter-screen for PhoP regulon inhibitor project, Salmonella Typhimurium, GFP fluorescence (AID 2401);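 further: S. typhimurium with Mg-insensitive nmpC-GFP reporter grown at 10 µM Mg2+; drop in reporter fluorescence reflects general culture growth inhibition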
Conditions: 4 h; series mostly up to 150 µM; inhibition: at the top concentration

Structure (SMILES)	inhibition
Cc1cc(C)c(NC(=O)COc2ccccc2C(=O)Nc2ccc3c(c2)oc2ccccc23)c(C)c1	-12.5%
CC1(C)CC(=O)C=C(Nc2ccccc2NC(=O)c2cnccn2)C1	-11.4%
COc1cc(C2NC(=O)NC(c3ccccc3)=C2C(C)=O)ccc1OCC(=O)O (stereo not given)	-5.18%
Cc1ccc(C(=O)c2ccccc2C(=O)O)c(O)c1	5.97%
Cc1c(/C=C/C(=O)c2ccccc2)cnn1C	-35.3%
COc1cccc(OC)c1C(=O)NC(=S)Nc1cc(-c2nc3ccccc3[nH]2)ccc1Cl	15.3%
Cc1cc(C=O)c(C)n1-c1ccc(Oc2ccc([N+](=O)[O-])cn2)cc1	0.24%
CCCn1c(SCC(=O)NCCc2ccccc2)nnc1-c1cccnc1	-16.1%
O=[N+]([O-])c1ccc(N2CCN(CCOc3nonc3-c3ccccc3)CC2)c(Cl)c1	-27.8%
Cc1ccc(S(=O)(=O)c2c(N)n(NC(=O)c3ccco3)c3nc4ccccc4nc23)cc1	-18.7%
Cc1c(Cl)cccc1NC(=O)CSc1ncnc2c1cnn2CCc1ccccc1	-13.4%
Cc1cccc(NC(=S)NC(NC(=O)c2ccco2)C(Cl)(Cl)Cl)c1 (stereo not given)	-26.1%
CN(C)CCOC(=O)Cc1ccc(Cl)cc1	-18.6%
O=C(CN1C(=O)c2ccccc2C1=O)N1CCN(c2ccccn2)CC1	-25.8%
COC(=O)c1ccccc1Oc1cnc2ccccc2n1	-28.7%
Brc1ccc(NC2=Nc3ccccc3CC2)cc1	-11.1%
COc1ccc(N(CC(=O)Nc2ccccc2SC)S(C)(=O)=O)cc1OC	-12.1%
Cc1ccccc1CS(=O)(=O)c1snnc1C	-13.8%
CC(=O)Nc1ccc(NS(=O)(=O)c2ccc3c(c2)n(C)c(=O)n3C)cc1	-23.9%
CCOc1ccc(-c2nnc(SCc3nnc(-c4ccccc4)o3)n2-c2ccccc2F)cc1	-8.6%
COc1ccc(/C=C/C(=O)NCCc2nc3ccccc3[nH]2)cc1	26.3%
CCOc1cc(/C=C2/NC(=O)N(CC(=O)Nc3cccc(C)c3)C2=O)ccc1OC	-25.9%
O=C(c1cccnc1Nc1ccc2c(c1)CCC2)N1CCOCC1	-20.1%
Cc1cc(C)cc(NC(=O)CSc2nc3c(c(=O)[nH]2)CN(Cc2ccc(F)cc2)CC3)c1	-6.71%
O=C(c1cc2ncc(Br)cn2n1)N1CCOCC1	-18.7%
O=[N+]([O-])c1ccccc1CNc1ccc(F)c(Cl)c1	-24%
Nc1nnc(SCCOc2ccc(Br)cc2)s1	-20%
O=S(=O)(NCc1ccccc1)c1cccc(S(=O)(=O)N2CCOCC2)c1	11%
COc1ccc(Cl)cc1Nc1nc(-c2sc(NC(=O)c3ccco3)nc2C)cs1	20.6%
O=C(/C=C/c1ccccc1)N1CCN(c2c(Cl)cccc2[N+](=O)[O-])CC1	-29.2%
